Results as given in PubChem BioAssay.
Active and inactive are the calls of the source. Unless noted, no rule for the calls is given here.

Columns and labels:
[1] = test system: Wnt5a (protein binding on small-molecule microarray); assay: small molecules binding Wnt5a protein – biophysical, small-molecule microarray, 635/667 nm fluorescence, primary screen (AID 1142); conditions: 635 nm fluorescence, higher = more signal;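 also: fluorescence read at 667 nm with signal to noise per printed feature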
[2] = ATP-based viability of Huh7 replicon cells – cell-based, CellTiter-Glo luminescence, basal, 48 h, cytotoxicity control for HCV replication inhibitor project, primary screen (AID 1143); conditions: higher = more signal, called active from +8 up or from −8 down;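 also: Huh7 hepatoma cells carrying a hepatitis C replication reporter with no stimulus; test concentration not given here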
[3] = Pseudomonas biofilm growth suppression – PAO1 strain, BacTiter-Glo luminescence, LB-PBS, primary screen (AID 1144); conditions: P. aeruginosa PAO1 biofilm, 12 h, higher = more signal
[4] = basal CRE-LacZ reporter activity in PC12 – cell-based, unstimulated, primary screen (AID 1145); conditions: no forskolin, luminescence, 4.5 h, higher = more signal, called active from +8 up or from −8 down
[5] = forskolin-driven CRE-LacZ activity in PC12 – cell-based, CRE-LacZ reporter, forskolin-stimulated, primary screen (AID 1146); conditions: luminescence, 4.5 h, higher = more signal, called active from +8 up or from −8 down;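 also: PC12 cells with 6xCRE LacZ reporter stimulated by forskolin 10 µM; beta-galactosidase reporter signal reflecting CREB driven transcription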
[6] = molecular target: Streptavidin (Streptomyces avidinii) (UniProt P22629); assay: compounds binding control protein streptavidin – biophysical, small-molecule microarray, 635/667 nm fluorescence, artefact control for SMM compound annotation, primary screen (AID 1147); conditions: higher = more signal;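 also: signal reflects streptavidin binding to arrayed compounds as a control protein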
[7] = probe aInhba binding on compound microarray – biochemical, small-molecule microarray, 635/667 nm fluorescence, primary screen (AID 1148); conditions: higher = more signal;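 also: score merges 667nm spot fluorescence with signal-to-noise for antibody binding to printed compounds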
Torsin-1A (Homo sapiens) [8] = molecular target: Torsin-1A (Homo sapiens) (UniProt O14656); assay: TOR1A wild-type binding on microarray – cell lysate, small-molecule microarray, lysate, 635/667 nm, primary screen (AID 1149); conditions: COS7 hTOR1A-WT lysate, 635 nm fluorescence, higher = more signal
Torsin-1A (Homo sapiens) [9] = molecular target: Torsin-1A (Homo sapiens) (UniProt O14656); assay: torsin A mutant lysate binding on microarrays – cell lysate, small-molecule microarray, COS7 lysate, 635/667 nm fluorescence, primary screen (AID 1150); conditions: COS7 hTOR1A mutant lysate, 635 nm fluorescence, higher = more signal;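 also: score pools 667 nm emission and signal to noise measuring lysate protein binding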
[10] = test system: Sonic hedgehog protein (Shh); assay: Sonic hedgehog microarray binding compounds – biochemical, small-molecule microarray, 635/667 nm fluorescence, primary screen (AID 1151); conditions: 635 nm fluorescence, higher = more signal;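 also: Shh protein binding to compounds spotted on small-molecule microarray slides; score combines spot fluorescence intensity with signal-to-noise across triplicate slides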

Chain of Streptavidin (Streptomyces avidinii) (P22629 whole entry, looked up): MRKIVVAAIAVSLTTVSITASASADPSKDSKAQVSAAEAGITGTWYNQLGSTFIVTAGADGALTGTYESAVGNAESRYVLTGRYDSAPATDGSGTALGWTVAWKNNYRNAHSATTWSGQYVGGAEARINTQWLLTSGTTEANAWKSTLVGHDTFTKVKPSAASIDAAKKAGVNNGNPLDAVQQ
Chain of Torsin-1A (Homo sapiens) (O14656 whole entry, looked up): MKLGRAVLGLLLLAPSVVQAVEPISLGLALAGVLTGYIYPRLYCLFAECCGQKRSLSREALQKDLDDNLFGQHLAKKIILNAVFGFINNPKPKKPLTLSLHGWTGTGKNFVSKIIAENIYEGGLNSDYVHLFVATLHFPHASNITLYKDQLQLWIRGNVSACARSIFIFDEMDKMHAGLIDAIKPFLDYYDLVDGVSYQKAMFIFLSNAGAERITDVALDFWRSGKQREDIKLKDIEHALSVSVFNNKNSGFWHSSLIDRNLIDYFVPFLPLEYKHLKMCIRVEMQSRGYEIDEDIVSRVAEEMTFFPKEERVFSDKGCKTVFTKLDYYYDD

Structure (SMILES)	composite z-score [1]	z-score [2]	z-score [3]	z-score [4]	z-score [5]	composite z-score [6]	composite z-score [7]	composite z-score (Torsin-1A (Homo sapiens) [8])	composite z-score (Torsin-1A (Homo sapiens) [9])	composite z-score [10]
O=C1C2C=CC(C(O)c3c(F)cccc3Cl)N(Nc3ccccc3F)C2C(=O)N1c1ccccc1 (stereo not given)	0.185	1.04 (inactive)	-0.563 (inactive)	0.243 (inactive)	-0.0389 (inactive)	0.396	0.143	0.0354	0.301	-0.356
CO[C@H]1O[C@H](CO)[C@@H](OC(=O)Nc2ccc(Br)cc2)[C@@H]2OC(=O)[C@H](Cc3cccc(Br)c3)C/C=C/C[C@@H](Cc3cccc(Br)c3)C(=O)O[C@@H]12	-0.149	-5.6 (inactive)	-2.06 (inactive)	-0.878 (inactive)	0.243 (inactive)	-0.174	0.0387	-0.541	0.384	1.58
Cc1ccc(S[C@]2(C(=O)O)CC(=O)N(Cc3ccccc3C(F)(F)F)[C@@H]2c2ccc(CO)cc2I)cc1	0.192	-1.03 (inactive)	0.586 (inactive)	-0.619 (inactive)	1.81 (inactive)	-0.584	-0.193	-0.46	1.98	0.0365
COC(=O)[C@@]1(Cc2ccc(OC)cc2)[C@H]2c3cc(C(=O)N4CCCC4)n(Cc4nc5ccccc5[nH]4)c3C[C@H]2CN1C(=O)c1ccccc1	0.704	-2 (inactive)	0.848 (inactive)	-0.182 (inactive)	0.147 (inactive)	1.78	0.802	0.0984	1.7	-0.245
COC(=O)c1c(CC[C@@H](CO)NC(=O)N[C@H](Cc2ccccc2)Cn2cc(-c3ccccn3)nn2)oc(C(C)=O)c1C(=O)OC	-0.293	-0.105 (inactive)	0.542 (inactive)	0.367 (inactive)	0.453 (inactive)	0.946	-0.105	0.813	0.0502	0.248
NC(=O)NCC#Cc1ccc2c(c1)[C@]1(C(=O)N2)[C@H](C(=O)O)[C@H]2C(=O)O[C@H](c3ccccc3)[C@H](c3ccccc3)N2[C@@H]1c1ccc(O)cc1	-0.0543	0.164 (inactive)	-0.36 (inactive)	0.892 (inactive)	-0.89 (inactive)	1.48	0.174	-0.359	-0.245	1.02
CCCNC(=O)[C@@]1(Sc2ccc(C)cc2)CC(=O)N(Cc2ccccc2C(F)(F)F)[C@@H]1c1ccc(CO)cc1I	0.168	-4.54 (inactive)	-0.376 (inactive)	-0.231 (inactive)	-0.0562 (inactive)	1.17	-0.0405	1.26	1.47	1.88
O=C1NC(=O)C2C1C=CC(C(O)c1ccc(-c3ccccc3)s1)N2Nc1ccc(Cl)cc1Cl (stereo not given)	0.289	-1.1 (inactive)	-1.77 (inactive)	-0.136 (inactive)	-0.128 (inactive)	1.34	0.0569	0.344	0.14	-0.82
O=C1[C@H]2C=C(Br)[C@H](C[C@@H]2OCCCCCCO)[C@@]12CO2	0.255	0.993 (inactive)	0.41 (inactive)	0.577 (inactive)	1.71 (inactive)	-0.29	-0.024	0.36	0.12	0.129
O=C1C[C@@](C(=O)NCc2ccccc2)(c2ccc([N+](=O)[O-])cc2)[C@@H](c2ccc(CO)cc2)N1CC12CC3CC(CC(C3)C1)C2	0.38	-4.73 (inactive)	0.657 (inactive)	0.674 (inactive)	-0.841 (inactive)	-0.243	-0.189	0.352	0.368	1.99
[N-]=[N+]=Nc1ccccc1C[C@@]1(C(=O)N2CCCCC2)N=C(c2ccc(OCCCO)cc2)O[C@@H]1c1ccccc1	0.46	-5.13 (inactive)	-0.682 (inactive)	2.11 (inactive)	-0.0605 (inactive)	1.23	0.298	0.417	0.36	0.131
O=C(O)[C@H]1C[C@H]2C(=O)N3CCC[C@H]3C(=O)N2[C@H]1c1ccc(O)cc1	-0.32	-0.44 (inactive)	-0.0598 (inactive)	-0.122 (inactive)	-0.233 (inactive)	-1.29	-0.122	0.244	0.109	0.0164
C=C[C@H](C)[C@@H](OC(=O)Nc1ccc(SC)cc1)c1ccc(O)c2ccccc12	0.64	-1.08 (inactive)	-0.492 (inactive)	-0.505 (inactive)	1.69 (inactive)	1.26	-0.0375	0.163	0.165	1.76
COC(=O)C[C@H]1O[C@@H](CCc2ccccc2)[C@@H](C)[C@@H]1[Si](C)(C)c1ccc(OC)cc1	0.0073	-1.76 (inactive)	0.315 (inactive)	-0.87 (inactive)	-0.687 (inactive)	-0.604	-0.0963	-0.247	-0.23	-0.243
COCCCNC(=O)[C@@]1(Cc2ccccc2CN=[N+]=[N-])N=C(c2ccc(OCCCO)cc2)O[C@H]1c1ccccc1CN=[N+]=[N-]	1.08	-5.48 (inactive)	-1.5 (inactive)	0.76 (inactive)	-1.68 (inactive)	0.521	-0.0195	0.0552	0.511	-0.933
COc1ccc([Si](C)(C)[C@@H]2[C@@H](CCn3cc(CCO)nn3)O[C@]3(C(=O)N(Cc4cccc(N5C(=O)c6cccc7cccc5c67)c4)c4ccccc43)[C@H]2C)cc1	0.206	-7.96 (inactive)	0.000859 (inactive)	2.93 (inactive)	-1.45 (inactive)	0.942	-0.0589	0.119	0.141	2.08
CCCCC(=C=CC[C@@H](O)c1cccc(OCCO)c1)C[C@@H](O)c1ccccn1	0.252	-0.19 (inactive)	-1.15 (inactive)	-0.102 (inactive)	0.786 (inactive)	1.5	-0.0331	1.67	0.416	1.86
CCOC(=O)C1=CC[C@@H](c2ccccc2)N(S(=O)(=O)c2ccc(C)cc2)[C@H]1c1ccc(CC)cc1	0.074	-3.08 (inactive)	1.17 (inactive)	0.136 (inactive)	0.0268 (inactive)	1.13	0.0018	0.567	0.359	-0.737
O=C1OCCC/C=C\[C@H]2OC34C=CCN(c5ccc6ccccc6c5)C(=O)[C@H]3N(CCCCCO)C(=O)[C@@H]4C12 (stereo not given in full)	-0.591	0.123 (inactive)	2.33 (inactive)	0.601 (inactive)	0.106 (inactive)	-0.773	-0.209	-2.04	-1.51	-0.0295
COc1ccc([Si](C)(C)[C@@H]2[C@@H](CC(=O)N3Cc4ccccc4C[C@H]3CO)O[C@]3(C(=O)N(Cc4cccc(N5CCC5=O)c4)c4ccccc43)[C@H]2C)cc1	0.103	-3.42 (inactive)	-0.0211 (inactive)	2.03 (inactive)	1.34 (inactive)	0.244	-0.0463	0.589	0.61	1.45
OCC1C=C(/C=C/c2ccccc2)CN1Cc1ccccc1Br (stereo not given)	0.307	-2.1 (inactive)	0.0784 (inactive)	0.856 (inactive)	-0.181 (inactive)	0.828	0.126	-0.205	0.818	1.39
C=CCC(OC(C)=O)[C@@H]1[C@@H](N(Cc2cc3ccccc3o2)C(=O)Cc2ccc(OC)cc2)c2cc(OCCCO)ccc2N1C(=O)c1ccc2ccccc2c1 (stereo not given in full)	-0.252	-1.58 (inactive)	-0.352 (inactive)	1.41 (inactive)	0.368 (inactive)	-0.277	-0.0791	-0.748	-0.502	0.688
O=C(CS)NCCCCCNC(=O)[C@@H]1C[C@@H]2C(=O)NCC(=O)N2[C@@H]1c1ccc(O)cc1	-0.0716	-0.454 (inactive)	-0.171 (inactive)	0.281 (inactive)	0.208 (inactive)	-0.618	0.0275	0.507	0.0395	1.44
C=CCOC(=O)[C@H]1[C@@H]2C(=O)O[C@@H](c3ccccc3)[C@@H](c3ccccc3)N2[C@@H](c2ccc(OCCOC(=O)[C@H]3C[C@H]4C(=O)N[C@@H](CCCCN(C)C)C(=O)N4[C@H]3c3cccc(OCCO)c3)cc2)[C@]12C(=O)Nc1ccc(I)cc12	0.559	-0.366 (inactive)	0.772 (inactive)	-0.671 (inactive)	0.892 (inactive)	0.457	0.12	0.166	0.629	2.27
Cc1ccc(S[C@]2(C(=O)NCC(C)C)CC(=O)N(Cc3cc(C(F)(F)F)cc(C(F)(F)F)c3)[C@@H]2c2ccc(CO)cc2)cc1	0.226	0.52 (inactive)	-0.846 (inactive)	-0.0781 (inactive)	1.02 (inactive)	-0.342	0.652	0.234	0.118	0.391
COC(=O)[C@@]1(Cc2ccc(F)cc2)[C@H]2c3cc(C(=O)N(C)C)n(Cc4ccc(C)o4)c3C[C@H]2CN1C(=O)c1ccccc1	0.798	-2.07 (inactive)	-0.927 (inactive)	0.387 (inactive)	-0.554 (inactive)	-0.649	1.7	4.51	4.51	-0.81
COC(=O)c1c(CC[C@@H](CO)NC(=O)N[C@@H](Cc2ccccc2)Cn2cc(-c3ccccn3)nn2)oc(C(=O)N2CCOCC2)c1C(=O)OC	-0.216	-0.625 (inactive)	-0.301 (inactive)	0.498 (inactive)	-0.248 (inactive)	-0.0372	0.0184	-0.481	0.182	1.72
O=C1OCC=C[C@H]2OC34C=CCN(CCN5CCOCC5)C(=O)[C@H]3N(CCO)C(=O)[C@@H]4[C@@H]12 (stereo not given in full)	-0.38	-0.117 (inactive)	1.82 (inactive)	0.459 (inactive)	0.168 (inactive)	-0.175	-0.359	-0.618	-0.61	1.93
CC1CC/C=C\[C@H]2OC34C=CCN(Cn5nnc6ccccc65)C(=O)[C@H]3N(CCCCCO)C(=O)[C@@H]4C2C(=O)O1 (stereo not given in full)	-0.613	-1.2 (inactive)	-0.989 (inactive)	0.0524 (inactive)	-0.567 (inactive)	-1.76	-0.176	-2.12	-1.12	-0.124
COc1cc2c(cc1OC)CN(C(=O)[C@H]1[C@@H]3C(=O)O[C@@H](c4ccccc4)[C@@H](c4ccccc4)N3[C@@H](c3ccccc3OCCO)[C@]13C(=O)Nc1ccc(C#CCCO)cc13)CC2	0.703	-0.964 (inactive)	0.677 (inactive)	0.712 (inactive)	1.64 (inactive)	0.225	-0.0567	-0.0954	0.142	1.75
